The target of assay [1] is Aldehyde dehydrogenase, mitochondrial (Homo sapiens) (UniProt P05091). The assay is described as follows: qHTS for Inhibitors of the Aldehyde Dehydrogenase Family (ALDH2) Primary screen (AID 2061308). Further: nearly all actives have a fitted effect of over 55% in size. A general note: qHTS replaces the single test concentration by a dilution series.
In assay [2] the target is Retinaldehyde dehydrogenase 3 (Homo sapiens) (UniProt P47895). The assay is described as follows: qHTS for Inhibitors of the Aldehyde Dehydrogenase Family (ALDH1A3) Primary screen (AID 2061315).

SMILES strings stand for the structures. Inconclusive results are not listed. Entries that show only a call come without a potency. Active and inactive are the calls of the source. The call rests on the fitted dose curve; in most records, active means well fitted curve in the direction sought with a large enough effect; inconclusive means small, poorly fitted or top-dose-only effect, or another doubt; inactive means no such curve, though single readings can be large; an effect the other way counts as inactive or inconclusive.

On to `CN(Cc1ccco1)c1ncnc2ccc(-c3ccc4c(c3)OCO4)cc12`, for which the Potency entry in assay [1] and in assay [2] was “inactive” in each case.

In the case of `COc1ccccc1CNC(=O)Nc1nnc(-c2ccncc2)s1`, the Potency result in assay [1] and in assay [2] was “inactive” throughout.

`CCCCCCCCn1cc(CN(CC)CC)c2cc(-c3cnc(N)nc3)ccc21`: the Potency entry in assay [1] and in assay [2] was “inactive” throughout.

For the molecule `O=C(Nc1ccccc1)C1CCN(c2nc(-c3ccc(Br)cc3)cs2)CC1`, the Potency result in assay [1] and in assay [2] was “inactive” throughout.

In the case of `Fc1cc(Nc2nc(-c3ccncc3)nc3ccccc23)ccc1-c1cn[nH]c1`, the Potency entry in assay [1] and in assay [2] was “inactive” throughout.

As to `O=c1c2ccccc2nc2sc(Nc3ccc4c(c3)CNC4)nn12`, the Potency entry in assay [1] and in assay [2] was “inactive” in each case.

Turning to `CC(C)Oc1ccc(C(=O)Nc2ccc(-c3nc4ccccc4[nH]3)cc2)cc1`, the Potency result in assay [1] and in assay [2] was “inactive” throughout.

As to `Cc1cccc(-n2cnc3cc(C(=O)N4CCCC(c5ccccc5)C4)ccc32)c1` (stereo not drawn), the Potency entry in assay [1] and in assay [2] was “inactive” each time.

With `O=C(Nc1nnc(-c2ccco2)o1)c1ccc(Br)cc1`, the Potency result in assay [1] and in assay [2] was “inactive” each time.

Consider `CCC(=O)NC(C)c1cc(Cl)c2cccnc2c1O` (stereo not drawn), for which the Potency entry in assay [1] and in assay [2] was “inactive” in each case.

Regarding `CC(=O)NC(c1ccco1)c1cc(Br)c2cccnc2c1O` (stereo not drawn), the Potency entry in assay [1] and in assay [2] was “inactive” in each case.

As to `CN1CCN(Nc2nn3c(=O)c4ccccc4nc3s2)CC1`, the Potency result in assay [1] and in assay [2] was “inactive” throughout.

As to `COc1cc(OC)cc(-c2nnc3n2N=C(c2cc(OC)ccc2OC)CS3)c1`, the Potency entry in assay [1] and in assay [2] was “inactive” in each case.

On to `NC(=O)C1CCN(c2nc(-c3cccnc3)cs2)CC1`, for which the Potency result in assay [1] and in assay [2] was “inactive” in each case.

For `CCCn1c(C)nc2c(N3CCC(N(C)C)C3)nc(C)nc21` (stereo not drawn), the Potency result in assay [1] and in assay [2] was “inactive” each time.

Take `O=C(Cc1ccc2ccccc2c1)Nc1nnc(-c2ccncc2)s1`: the Potency result in assay [1] and in assay [2] was “inactive” in each case.

As to `CC1CC(O)/C=C/C(O)/C=C\C(=O)O1` (stereo not drawn), the Potency result in assay [1] and in assay [2] was “inactive” throughout.

With `C=C1C(=O)O[C@@H]2[C@H]1CC[C@H](C)[C@]1(CCC(=O)O1)C2(C)O` (stereo partly drawn), the Potency entry in assay [1] and in assay [2] was “inactive” each time.

Take `O=C(OCC#CCSc1nnc(-c2ccc3ccccc3c2)o1)c1ccc(F)cc1`: the Potency entry in assay [1] and in assay [2] was “inactive” in each case.

As for `O=S(=O)(c1ccc2c(c1)OCCO2)N1CCN(S(=O)(=O)c2cc(F)c(F)cc2F)CC1`, the Potency entry in assay [1] and in assay [2] was “inactive” throughout.

As to `O=[S+]([O-])(c1ccc2c(c1)OCCO2)N1CCN([S+](=O)([O-])c2c(O)cc(F)cc2F)CC1`, the Potency entry in assay [1] and in assay [2] was “inactive” each time.

Turning to `Cc1ccccc1C(=O)N1CCc2cc(-c3nc(NC(=O)CC4CCCCC4)sc3C)ccc21`, the Potency result in assay [1] and in assay [2] was “inactive” throughout.

On to `CCOc1ccc(CCNC(=O)c2cc3sccc3n2Cc2ccccc2)c(F)c1OCC`, for which the Potency entry in assay [1] and in assay [2] was “inactive” throughout.

As to `COc1cc(NS(=O)(=O)c2ccc(C)cc2)cc(C(=O)Nc2nc(-c3ccccc3)cs2)c1`, the Potency result in assay [1] and in assay [2] was “inactive” throughout.

Regarding `COc1ccccc1NC(=O)C1=C(C)NC(Nc2nc3ccccc3o2)=NC1c1ccccc1Br` (stereo not drawn), the Potency entry in assay [1] and in assay [2] was “inactive” throughout.

For the molecule `O=C1c2ccccc2C(=O)N1c1ccccc1O`, the Potency entry in assay [1] and in assay [2] was “inactive” each time.

With `CCC(=O)NC(c1ccc(C)cc1)c1cc([N+](=O)[O-])c2cccnc2c1O` (stereo not drawn), the Potency entry in assay [1] and in assay [2] was “inactive” in each case.

`Cn1cncc1CNc1ncnc2ccc(-c3ccc4c(c3)OCO4)cc12`: the Potency result in assay [1] and in assay [2] was “inactive” in each case.

Consider `O=C(N1CCc2cc([S+](=O)([O-])N3CCN([S+](=O)([O-])c4c(F)cccc4F)CC3)ccc2C1)C(F)(F)F`, for which the Potency result in assay [1] and in assay [2] was “inactive” in each case.

As to `COc1ccc2nc(-c3cccc(F)c3)sc2c1`, the Potency entry in assay [1] and in assay [2] was “inactive” each time.

As for `Cc1ccccc1-c1nc(NCc2cccs2)c2ccccc2n1`, the Potency result in assay [1] and in assay [2] was “inactive” each time.

Take `CCc1ccccc1-c1nc(NCc2ccc(-c3cccnc3)cc2)c2ccccc2n1`: the Potency entry in assay [1] and in assay [2] was “inactive” each time.

Take `COc1ccc(NC(=O)c2cc(-c3ccc(C)c(C)c3)nc3ccccc23)cc1`: the Potency result in assay [1] and in assay [2] was “inactive” throughout.

Regarding `O=C(OCC#CCSc1nnc(-c2ccc3ccccc3c2)o1)c1ccccc1`, the Potency result in assay [1] and in assay [2] was “inactive” in each case.

These data come from PubChem BioAssay (NCATS).
